# Counter-ions that a name gives are not always drawn.
# Test system: Saccharomyces cerevisiae BY4741 SeMeCo community
# Test: z-score of subpopulation abundance vs DMSO median, subpopulation auxotrophic for HLU; higher = larger share of this subpopulation than in DMSO controls
# Settings: 10 µM; 24 h; SM minimal medium; subpopulation (auxotrophy): HLU
# Procedure, shortened: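 Automated confocal microscopy of paraformaldehyde-fixed cells was used to follow a Saccharomyces cerevisiae BY4741 community carrying four plasmids, each restoring one auxotrophy and encoding a distinct fluorescent protein. The community was pre-grown overnight to OD600 1.0, diluted to 0.3, and added at 70 µl to 384-well plates acoustically predosed with library drugs (10 µM final) for 24 h of growth in minimal SM medium. Single-auxotroph fluorescent strains set thresholds and autofluorescence correction, and each subpopulation's abundance was scored as a z-score against the vehicle-well median.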
row,SMILES,z-score of subpopulation abundance
1,COc1cc2c(cc1OC)C(=O)C(CC1CCN(Cc3ccccc3)CC1)C2 (configuration not stated) [Donepezil],-0.33
2,CCn1cc(C(=O)O)c(=O)c2cc(F)c(N3CCNCC3)nc21 [Enoxacin],0.23
3,NC(=O)[C@@H]1CC[C@@H]2CN1C(=O)N2OS(=O)(=O)O [Avibactam sodium],0.1
4,CN1[C@@H]2CC[C@H]1C[C@@H](OC(c1ccccc1)c1ccccc1)C2 [Benztropine mesylate],-0.48
5,C#C[C@]1(O)CC[C@H]2[C@@H]3CCC4=CCCC[C@@H]4[C@H]3CC[C@@]21C [Lynestrenol],-0.88
6,CC(C)(C)C(=O)OCOC(=O)[C@@H]1N2C(=O)[C@@H](/N=C/N3CCCCCC3)[C@H]2SC1(C)C [Pivmecillinam hydrochloride],-0.02
7,OC(c1ccccc1)(c1ccccc1)C12CC[N+](CCOCc3ccccc3)(CC1)CC2 [Umeclidinium bromide],-0.12
8,OCc1ccccc1O[C@@H]1O[C@H](CO)[C@@H](O)[C@H](O)[C@H]1O [Salicin],-0.13
9,CN(C)CCc1c[nH]c2ccc(Cn3cncn3)cc12 [Rizatriptan Benzoate],0.78
10,OCCN(CCO)c1nc(N2CCCCC2)c2nc(N(CCO)CCO)nc(N3CCCCC3)c2n1 [Dipyridamole],-3.69
11,Cn1nnnc1SCC1=C(C(=O)O)N2C(=O)[C@@H](NC(=O)[C@H](OC=O)c3ccccc3)[C@H]2SC1 [Cefamandole nafate],0.38
12,CC(=O)[C@@]1(O)CC[C@H]2[C@@H]3C[C@H](C)C4=CC(=O)CC[C@]4(C)[C@H]3CC[C@@]21C [Medroxyprogesterone],1.06

# From the supplement of paper PMC8975748
